# According to PubChem BioAssay (Tox21):
# Unmarked numbers belong to inactive results. Where a call stands in place of a potency, no number is given. The source made the active and inactive calls. Calls follow the shape of the dose curve; as a rule, active = well fitted curve in the direction sought with a large enough effect in the repeat runs; inconclusive = weak or mixed curves; inactive = flat fitted curve, though single readings scatter.
# Test: qHTS assay to test for compound auto fluorescence at 590 nm (red) in HepG2 cells (AID 720674)
# Conditions: HepG2 autofluorescence, red 540/590 nm, 1 h; series mostly up to 91.3 µM
# Excerpt: U.S. Tox21 Program National Center for Advancing Translational Sciences [NCATS] NIH Chemical Genomics Center [NCGC] U.S. Environmental Protection Agency [EPA] National Institutes of Environmental Health Sciences [NIEHS] National Toxicology Program [NTP] U.S. Food and Drug Administration [FDA] Tox21 Assay Overview: Compound auto fluorescence often interferes with screening of the compound library against various biological targets and signaling pathways. Some of these compounds may have fluorophoric properties. Such properties may interfere with the assay outputs resulting in false positives and/or negatives. To decrease such complications and ensure the compound activities are relevant in terms of biological response, the Tox21 10K compound library was screened for auto fluorescence. From the fluorophores used as reporter signals in our screening assays, the auto fluorescence equivalencies of compounds against three fluorophores have been evaluated: Triamterene, Fluorescein and Rose Bengal sodium for blue, green and red fluorescence, respectively. The fluorescence intensities were measured using Excitation/Emission wavelengths at 405/460nm, 485/535nm and 540/590nm for blue, green and red labels, respectively. This assay includes the red fluorescence data.
# Tox21 Assay Protocol Summary: 2,000 HepG2 cells in 5 uL of culture medium (MEM containing 10% FBS) per well were dispensed into black wall/clear bottom 1536-well plates using a Multidrop Combi Dispenser (ThermoFisher Scientific, Waltham, MA). The assay plates were incubated overnight at 37 C to allow cell attachment to the well bottom, followed by the transfer of 23 nL compound or DMSO vehicle by a pintool work station (Kalypsys , San Diego, CA). After the assay plates were incubated for 1 hr at 37 C and 5% CO2, fluorescence intensities in the assay plates were measured by an Envision (PerkinElmer, Shelton, CT) plate reader using three labels for measuring blue, green and red fluorescence at […] 460, 535 and 590 nm respectively.
Compound,Potency,"fluorescence, relative to Rose Bengal"
O=C1[C@H]2CCCC[C@H]2C(=O)N1CCCCN1CCN(c2nsc3ccccc23)CC1,inactive,–
O=S(c1cc(Cl)cc(Cl)c1O)c1cc(Cl)cc(Cl)c1O,inactive,–
CCCCC/C=C\C/C=C\CCCCCCCC(=O)NC(C)c1ccccc1 (stereo not given),inactive,–
COc1cc2nc(N(C)CCCNC(=O)C3CCCO3)nc(N)c2cc1OC (stereo not given),–,-0.119% [at 18.6 µM]
C=CC(=O)OCCOCCOCCOCCOC(=O)C=C,inactive,–
CCN(CC)CCOC(=O)C(c1ccccc1)C1CCCCC1 (stereo not given),inactive,–
O=C(O)CNCC(=O)O,–,-0.419% [at 3.72 µM]
NCC(=O)O,inactive,–
CCCNCC(O)COc1ccccc1C(=O)CCc1ccccc1 (stereo not given),inactive,–
CCCCCCCCCCCCCCCCOS(=O)(=O)O,inactive,–
O=S(=O)(Oc1ccc(Cl)cc1)c1ccccc1,inactive,–
c1ccc(CNCCNCc2ccccc2)cc1,inactive,–
CN(C)c1ccc(CCO)cc1,inactive,–
C=CC(=O)OCCOCCOC(=O)C=C,inactive,–
CC(=O)OC[C@H]1O[C@@H](n2ncc(=O)[nH]c2=O)[C@H](OC(C)=O)[C@@H]1OC(C)=O,inactive,–
CC[N+]1(CC)CCC(=C(c2ccccc2)c2ccccc2)C1C (stereo not given),inactive,–
CCCCC(CC)COC(=O)COc1ccc(Cl)cc1Cl (stereo not given),inactive,–
O=C(O)c1ccc(S(=O)(=O)O)cc1C(=O)O,inactive,–
CN1CCC(=C2c3ccccc3Sc3ccccc32)CC1,inactive,–
CCC(=O)O[C@]1(C(=O)CCl)[C@@H](C)C[C@H]2[C@@H]3CCC4=CC(=O)C=C[C@]4(C)[C@@]3(F)[C@@H](O)C[C@@]21C,inactive,–

Compound,Potency,"fluorescence, relative to Rose Bengal"
CCCCCC[C@@H](O)C/C=C\CCCCCCCC(=O)OC,inactive,–
CCOc1ccc(O)cc1,inactive,–
CN(C)c1ccc(C(c2ccccc2)c2ccc(N(C)C)cc2)cc1,inactive,–
CCOc1ccc(N)c([N+](=O)[O-])c1,inactive,–
O=C(CS)Nc1ccccc1,inactive,–
CCCCC,inactive,–
COc1ccc(C(=O)N2CCN(CC(=O)N3CCOCC3)CC2)cc1,inactive,–
CCCCCCCN,inactive,–
COC(=O)c1ccc(I)cc1S(=O)(=O)NC(=O)Nc1nc(C)nc(OC)n1,inactive,–
COc1ccc(C)cc1[N+](=O)[O-],inactive,–
CC(C)(COC(=O)c1ccccc1)COC(=O)c1ccccc1,inactive,–
Cc1cccc(C)c1OCC(=O)N[C@@H](Cc1ccccc1)[C@@H](O)C[C@H](Cc1ccccc1)NC(=O)[C@H](C(C)C)N1CCCNC1=O,inactive,–
C1CCCNCCC1,inactive,–
O=[N+]([O-])c1ccc(NCCO)c(OCCO)c1,inactive,–
CC/C=C\CCOC(=O)CC,inactive,–
CC1CCC(=O)C1=O (stereo not given),inactive,–
Brc1c2ccccc2c(Br)c2ccccc12,–,0.105% [at 3.72 µM]
CCOCC(O)COc1ccc(NC(=O)CC[S+](C)C)cc1 (stereo not given),inactive,–
NCC(=O)CCC(=O)O,inactive,–
C=C(C)C(=O)OCCO,inactive,–
